A short description of assay [1]: qHTS assay to identify aromatase inhibitors - cell viability counter screen (AID 743084).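 Note: cells stimulated with testosterone during compound exposure; nearly all actives have a fitted effect of over 55% in size.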
Assay [2] addresses Aryl hydrocarbon receptor (Homo sapiens) (UniProt P35869). Briefly: qHTS assay to identify small molecule that activate the aryl hydrocarbon receptor (AhR) signaling pathway (AID 743085).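 Note: HG2L7.5c1 human HepG2 liver cells with stably integrated DRE-driven firefly reporter; series mostly up to about 70 µM; nearly all actives have a fitted effect of over 15% in size.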 Put shortly: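 Compounds were tested in HepG2 hepatocellular carcinoma cells harbouring a stably integrated luciferase gene under control of 20 DREs. Increased reporter signal after 24 h treatment at 37C was taken as AhR activation.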

The nature of assay [3]: qHTS assay to identify small molecule that activate the aryl hydrocarbon receptor (AhR) signaling pathway - cell viability counter screen (AID 743086). Note: series mostly up to about 70 µM; nearly all actives have a fitted effect of over 45% in size. Put shortly: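 Cytotoxicity counter screen: CellTiter-Fluor signal (30 min, 37 C) in 4000 HepG2 cells/well carrying the DRE-luciferase reporter, following 24 h compound exposure at 37 C.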
Assay [4] concerns the target Peroxisome proliferator-activated receptor gamma (Homo sapiens) (UniProt P37231). Briefly: qHTS assay to identify small molecule agonists of the peroxisome proliferator-activated receptor gamma (PPARg) signaling pathway (AID 743094; active = well fitted activation curve with a large enough effect in the signal ratio in the repeat runs, not every such curve was filed as active; the % refers to the signal ratio). Put shortly:
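GeneBLAzer PPARg UAS-bla HEK293H cells were plated, rested 5 h, then exposed to compounds for 17 h at 37C. Beta-lactamase activity was read by LiveBLAzer B/G FRET substrate fluorescence after 1 h at room temperature.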

For assay [5] the target is unchanged. Kind of assay: qHTS assay to identify small molecule antagonists of the peroxisome proliferator-activated receptor gamma (PPARg) signaling pathway (AID 743191; calls by dose curve; note: series mostly up to about 63 µM; nearly all actives have a fitted effect of over 30% in size). The method, boiled down: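 Beta-lactamase reporter under UAS control in HEK293H PPARg-bla cells; compound treatment 17 h at 37C. Read-out: fluorescence intensity after 1 h room-temperature incubation with LiveBLAzer B/G FRET substrate.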

A short description of assay [6]: qHTS assay for small molecule agonists of the antioxidant response element (ARE) signaling pathway (AID 743202; active = well fitted activation curve with a large enough effect in the signal ratio in the repeat runs, not every such curve was filed as active; the % refers to the signal ratio; note: potency is the fitted concentration of half-maximal effect). Put shortly:
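Quantitative high-throughput format in HepG2 cells bearing an integrated ARE-beta-lactamase reporter. Compound exposure lasted 16 h at 37 C, and fluorescence was read 2 h after adding LiveBLAzer B/G substrate at room temperature.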

A short description of assay [7]: qHTS assay for small molecule agonists of the antioxidant response element (ARE) signaling pathway - cell viability counter screen (AID 743203; calls by dose curve; note: nearly all actives have a fitted effect of over 55% in size). The method, boiled down: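 ARE-bla HepG2 cells were plated, rested 5 h at 37C/5% CO2, then exposed to compounds in DMSO for 16 h. Viability was read as CellTiter-Glo luminescence after 30 min at room temperature, in the same wells as the ARE screen.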

The nature of assay [8]: qHTS assay for small molecule activators of the heat shock response signaling pathway - cell viability counter screen (AID 743209). Note: nearly all actives have a fitted effect of over 50% in size. Put shortly:
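HSE-bla HeLa cells plated overnight, then exposed to Tox21 compounds (23 nL in DMSO) for 5 h at 37 C. After the bla reporter read, CellTiter-Glo was added in the same wells and luminescence read after 30 min at room temperature.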

Assay [9] can be described thus: qHTS assay for small molecule activators of the heat shock response signaling pathway (AID 743210; active = well fitted activation curve with a large enough effect in the signal ratio in the repeat runs, with a control signal flat, not every such curve was filed as active; the % refers to the signal ratio;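 note: HeLa cells with beta-lactamase reporter driven by heat shock elements; series mostly up to about 63 µM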). Put shortly:
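HeLa HSE-bla cells, overnight plating; cpd in DMSO 5 h, 37 C; LiveBLAzer B/G FRET substrate 2.5 h RT; fluorescence intensity read.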

The nature of assay [10]: qHTS assay to identify small molecule agonists of the peroxisome proliferator-activated receptor delta (PPARd) signaling pathway - cell viability counter screen (AID 743211). Note: nearly all actives have a fitted effect of over 55% in size. The method, boiled down:
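Counter screen for cytotoxicity run in parallel with the PPARd reporter screen. Beta-lactamase reporter HEK293H cells exposed to compounds 17 h; ATP-based CellTiter-Glo luminescence quantified viability.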

In assay [11] the target is Peroxisome proliferator-activated receptor delta (Homo sapiens) (UniProt Q03181). Briefly: qHTS assay to identify small molecule agonists of the peroxisome proliferator-activated receptor delta (PPARd) signaling pathway (AID 743212; calls by dose curve). Put shortly: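 HEK293H PPARd-bla cells; 5 h preincubation 37 C/5% CO2; compound (DMSO) 37 C; LiveBLAzer B/G FRET substrate 2 h RT; fluorescence intensity.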
Sequence of Peroxisome proliferator-activated receptor delta (Homo sapiens) (Q03181 whole entry, looked up): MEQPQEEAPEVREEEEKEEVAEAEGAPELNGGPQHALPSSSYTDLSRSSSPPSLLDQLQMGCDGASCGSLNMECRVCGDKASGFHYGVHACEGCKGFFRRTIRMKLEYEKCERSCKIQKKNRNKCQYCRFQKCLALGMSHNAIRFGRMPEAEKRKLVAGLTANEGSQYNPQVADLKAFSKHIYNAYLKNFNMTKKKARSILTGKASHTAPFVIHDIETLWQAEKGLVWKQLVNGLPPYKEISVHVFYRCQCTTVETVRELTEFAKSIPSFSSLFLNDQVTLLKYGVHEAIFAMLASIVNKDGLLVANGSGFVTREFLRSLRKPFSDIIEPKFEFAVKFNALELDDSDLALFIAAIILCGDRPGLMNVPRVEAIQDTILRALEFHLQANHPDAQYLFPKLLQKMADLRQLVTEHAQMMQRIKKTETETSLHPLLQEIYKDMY

Assay [12] in a line: qHTS assay to identify small molecule antagonists of the peroxisome proliferator-activated receptor delta (PPARd) signaling pathway - cell viability counter screen (AID 743213). Note: nearly all actives have a fitted effect of over 50% in size. Put shortly: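 Cytotoxicity counter screen: CellTiter-Glo luminescence read 30 min after addition, in the same wells as the reporter assay. There, PPARd UAS-bla HEK293H cells (3000/well) were treated 17 h at 37 C with compound and 300 nM L165041.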

Assay [13] deals with Peroxisome proliferator-activated receptor delta (Homo sapiens) (UniProt Q03181). Briefly: qHTS assay to identify small molecule antagonists of the peroxisome proliferator-activated receptor delta (PPARd) signaling pathway (AID 743215; active = well fitted inhibition curve with a large enough effect in the signal ratio in the repeat runs, not every such curve was filed as active; the % refers to the signal ratio;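 note: cells stimulated with agonist L165041 at 300 nM final during compound exposure; series mostly up to about 62 µM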). Put shortly: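 PPARd-bla HEK293H cells (UAS-bla reporter) preincubated 5 h, then given compound plus 300 nM final L165041 agonist for 17 h at 37 C. Beta-lactamase activity read by LiveBLAzer B/G FRET substrate fluorescence after 2 h at room temperature.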

The nature of assay [14]: qHTS assay to identify small molecule agonists of the farnesoid-X-receptor (FXR) signaling pathway - cell viability counter screen (AID 743218). Note: nearly all actives have a fitted effect of over 45% in size. Put shortly:
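FXR-UAS-bla HEK 293T cells exposed to compounds for 16 h at 37C. Cytotoxicity read in the same wells by CellTiter-Glo luminescence after 30 min at room temperature, following the beta-lactamase FRET read.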

Assay [15] can be described thus: qHTS assay to identify small molecule antagonists of the farnesoid-X-receptor (FXR) signaling pathway - cell viability counter screen (AID 743221; active = well fitted cell-killing curve with a large enough effect in the repeat runs, not every such curve was filed as active; note: nearly all actives have a fitted effect of over 50% in size). The method, boiled down:
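Multiplexed counter screen: viability of FXR-bla HEK 293T cells under agonist stimulation by chenodeoxycholic acid (50 uM, final) and test compound for 16 h at 37 C, measured by CellTiter-Glo luminescence in the reporter wells.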

Assay [16] concerns the target Bile acid receptor (Homo sapiens) (UniProt Q96RI1). Kind of assay: qHTS assay to identify small molecule antagonists of the farnesoid-X-receptor (FXR) signaling pathway (AID 743217; active = well fitted inhibition curve with a large enough effect in the signal ratio in the repeat runs, not every such curve was filed as active; the % refers to the signal ratio). The method, boiled down: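 FXR-UAS-bla HEK 293T cells (beta-lactamase reporter) given compound plus chenodeoxycholic acid (50 uM final), 16 h at 37C. LiveBLAzer B/G FRET substrate added for 2 h at room temperature; fluorescence read.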

Assay [17] has the same target. Kind of assay: qHTS assay to identify small molecule agonists of the farnesoid-X-receptor (FXR) signaling pathway (AID 743220; active = well fitted activation curve with a large enough effect in the signal ratio in the repeat runs, not every such curve was filed as active; the % refers to the signal ratio). The method, boiled down:
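Beta-lactamase reporter under UAS control in GeneBLAzer FXR HEK 293T cells (5000/well) measured with LiveBLAzer FRET substrate after 2 h at room temperature. Compound exposure lasted 16 h at 37C.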

The nature of assay [18]: qHTS assay to identify small molecule antagonists of the peroxisome proliferator-activated receptor gamma (PPARg) signaling pathway - cell viability counter screen (AID 743194). Note: nearly all actives have a fitted effect of over 55% in size. The method, boiled down:
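Viability was measured as CellTiter-Glo luminescence in GeneBLAzer PPARg UAS-bla HEK293H cells. These cells had been exposed 17 h at 37 C to compounds together with rosiglitazone at 50 nM final, with the beta-lactamase readout taken in the same wells.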

The target of assay [19] is Vitamin D3 receptor (Homo sapiens) (UniProt P11473). Briefly: qHTS assay to identify small molecule agonists of the vitamin D receptor (VDR) signaling pathway (AID 743222; calls by dose curve). The method, boiled down:
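VDR-bla cells plated 4 h at 37 C, then exposed to compounds for 16 h at 37 C. Beta-lactamase reporter activity measured by fluorescence after 2 h room-temperature loading with LiveBLAzer B/G FRET substrate.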

Assay [20] shares this target. Briefly: qHTS assay to identify small molecule antagonists of the vitamin D receptor (VDR) signaling pathway (AID 743223; active = well fitted inhibition curve with a large enough effect in the signal ratio in the repeat runs, not every such curve was filed as active; the % refers to the signal ratio). The method, boiled down: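 Cells carrying a VDR-driven beta-lactamase reporter (VDR-bla) were co-treated with compound and 3 nM final 1alpha,25-dihydroxyvitamin D3 for 16 h at 37C; reporter activity was measured as FRET substrate fluorescence after 2 h at room temperature.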

Among the data in PubChem BioAssay (Tox21) are Potency and outcome values, retold here.

Results filed as inconclusive are left out. The source made the active and inactive calls. Unless noted, calls come from the whole dose curve; as a rule, active = well fitted curve in the direction sought with a large enough effect in the repeat runs; inconclusive = weak or mixed curves; inactive = no such curve, though single readings can be large; an effect the other way counts as inactive or inconclusive.

Sequence of Vitamin D3 receptor (Homo sapiens) (P11473 whole entry, looked up): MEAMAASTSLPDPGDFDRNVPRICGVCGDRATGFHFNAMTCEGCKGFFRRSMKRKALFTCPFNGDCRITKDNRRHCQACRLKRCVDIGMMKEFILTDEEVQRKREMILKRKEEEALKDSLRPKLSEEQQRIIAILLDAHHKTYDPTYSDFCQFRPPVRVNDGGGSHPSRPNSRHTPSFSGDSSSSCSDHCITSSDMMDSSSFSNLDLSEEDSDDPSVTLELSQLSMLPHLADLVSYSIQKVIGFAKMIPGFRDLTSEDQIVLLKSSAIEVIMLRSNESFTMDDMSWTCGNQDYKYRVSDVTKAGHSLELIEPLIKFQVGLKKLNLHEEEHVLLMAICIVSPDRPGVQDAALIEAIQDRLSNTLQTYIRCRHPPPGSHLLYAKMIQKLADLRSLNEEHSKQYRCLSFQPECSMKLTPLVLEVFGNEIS
Sequence of Bile acid receptor (Homo sapiens) (Q96RI1 whole entry, looked up): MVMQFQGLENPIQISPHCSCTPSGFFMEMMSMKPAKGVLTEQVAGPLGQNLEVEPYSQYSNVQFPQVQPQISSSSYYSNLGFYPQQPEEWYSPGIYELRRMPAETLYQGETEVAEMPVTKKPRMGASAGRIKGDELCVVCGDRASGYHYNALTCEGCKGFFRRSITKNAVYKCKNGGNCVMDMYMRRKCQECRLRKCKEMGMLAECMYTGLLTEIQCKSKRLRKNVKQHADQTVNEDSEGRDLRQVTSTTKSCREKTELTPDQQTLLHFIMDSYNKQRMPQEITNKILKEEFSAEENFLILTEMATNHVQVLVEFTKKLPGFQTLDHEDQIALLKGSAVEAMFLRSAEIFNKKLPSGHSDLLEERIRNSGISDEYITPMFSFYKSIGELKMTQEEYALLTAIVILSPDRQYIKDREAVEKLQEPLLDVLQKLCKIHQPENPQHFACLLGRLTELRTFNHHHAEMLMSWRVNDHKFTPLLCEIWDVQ
Sequence of Aryl hydrocarbon receptor (Homo sapiens) (P35869 whole entry, looked up): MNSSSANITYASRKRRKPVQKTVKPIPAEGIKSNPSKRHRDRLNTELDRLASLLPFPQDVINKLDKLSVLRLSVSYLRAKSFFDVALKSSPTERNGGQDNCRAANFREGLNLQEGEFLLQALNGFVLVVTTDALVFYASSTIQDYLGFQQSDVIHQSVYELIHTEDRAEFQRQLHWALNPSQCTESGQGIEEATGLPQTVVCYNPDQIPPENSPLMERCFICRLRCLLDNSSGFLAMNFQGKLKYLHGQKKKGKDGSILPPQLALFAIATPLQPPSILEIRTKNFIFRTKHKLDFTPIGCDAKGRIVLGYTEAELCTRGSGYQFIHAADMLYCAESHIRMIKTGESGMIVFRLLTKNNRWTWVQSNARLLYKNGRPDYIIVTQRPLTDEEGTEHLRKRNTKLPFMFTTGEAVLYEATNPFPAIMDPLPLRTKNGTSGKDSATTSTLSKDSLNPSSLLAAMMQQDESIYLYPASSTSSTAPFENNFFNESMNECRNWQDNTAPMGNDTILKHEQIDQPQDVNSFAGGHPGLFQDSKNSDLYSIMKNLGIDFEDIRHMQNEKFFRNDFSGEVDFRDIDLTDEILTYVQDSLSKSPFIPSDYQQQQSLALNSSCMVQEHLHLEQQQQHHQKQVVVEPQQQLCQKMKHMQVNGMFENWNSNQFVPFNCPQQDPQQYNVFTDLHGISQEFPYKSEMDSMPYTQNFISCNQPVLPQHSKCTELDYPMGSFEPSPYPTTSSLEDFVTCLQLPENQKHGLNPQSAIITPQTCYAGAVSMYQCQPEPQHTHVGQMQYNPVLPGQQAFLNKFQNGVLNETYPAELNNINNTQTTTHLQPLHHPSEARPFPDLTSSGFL
Sequence of Peroxisome proliferator-activated receptor gamma (Homo sapiens) (P37231 whole entry, looked up): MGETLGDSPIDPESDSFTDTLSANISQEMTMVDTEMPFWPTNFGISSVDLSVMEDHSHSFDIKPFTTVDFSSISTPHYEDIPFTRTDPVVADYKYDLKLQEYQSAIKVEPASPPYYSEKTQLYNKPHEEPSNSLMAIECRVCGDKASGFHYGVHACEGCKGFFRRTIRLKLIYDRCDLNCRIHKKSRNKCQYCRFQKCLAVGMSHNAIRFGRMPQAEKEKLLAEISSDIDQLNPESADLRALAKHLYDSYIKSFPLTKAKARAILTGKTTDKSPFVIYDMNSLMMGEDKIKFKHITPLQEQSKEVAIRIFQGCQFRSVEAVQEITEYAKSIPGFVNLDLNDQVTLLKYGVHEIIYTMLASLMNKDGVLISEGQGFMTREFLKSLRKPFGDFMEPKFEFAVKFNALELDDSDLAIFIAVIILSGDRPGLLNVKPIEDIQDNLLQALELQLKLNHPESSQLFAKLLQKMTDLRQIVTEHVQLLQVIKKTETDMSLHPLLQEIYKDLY

`O=C(O)c1cc(=O)[nH]c(=O)[nH]1`: the Potency result in assay [1], in assay [2], in assay [3], in assay [5], in assay [6] and in assay [7] was “inactive” throughout. Further, the Potency result in assay [8], in assay [10], in assay [12], in assay [14] and in assay [15] was “inactive” in each case. The compound was called inactive in assay [4], in assay [9], in assay [11] and in [13].

As for `O=C(O)c1ccc(O)cc1`, the Potency result in assay [1], in [2], in [3], in [5], in assay [7] and in assay [8] was “inactive” each time. In addition, the Potency entry in assay [10], in [12], in assay [16], in [14] and in [15] was “inactive” each time. Also, the call in assay [4], in assay [9], in assay [11], in [13] and in assay [17] was inactive.

With `CC(C)(C)c1cccc(C(C)(C)C)c1O`, the Potency entry in assay [1], in [2], in assay [3], in assay [5], in assay [18] and in assay [6] was “inactive” each time. For the same compound, the Potency result in assay [7], in assay [8], in assay [10], in [12], in assay [16] and in assay [14] was “inactive” in each case. The Potency entry in assay [15] was “inactive”. Further, the call in [4], in [9], in assay [11], in assay [13] and in [17] was inactive.

Take `CCCCCCC(C)O` (stereo unspecified): the Potency result in assay [1], in assay [2], in assay [3], in assay [5], in assay [18] and in assay [6] was “inactive” in each case. The Potency result in assay [7], in assay [8], in assay [10], in [12] and in assay [14] was “inactive” in each case. The compound was classed as inactive in [4], in [9], in assay [11], in [13], in [19] and in assay [20].

Regarding `CC(=O)Oc1c(C)c(C)c2c(c1C)CC[C@@](C)(CCC[C@H](C)CCC[C@H](C)CCCC(C)C)O2`, the Potency entry in assay [1], in assay [2], in assay [3], in assay [5], in assay [18] and in assay [6] was “inactive” throughout. The Potency result in [7], in assay [8], in [10], in assay [12] and in assay [14] was “inactive” in each case. For the same compound, the result in [4], in [9], in [11], in [19] and in [20] was inactive.

Regarding `OC[C@H]1O[C@@H]2O[C@H]3[C@H](O)[C@@H](O)[C@@H](O[C@H]4[C@H](O)[C@@H](O)[C@@H](O[C@H]5[C@H](O)[C@@H](O)[C@@H](O[C@H]6[C@H](O)[C@@H](O)[C@@H](O[C@H]7[C@H](O)[C@@H](O)[C@@H](O[C@H]1[C@H](O)[C@H]2O)O[C@@H]7CO)O[C@@H]6CO)O[C@@H]5CO)O[C@@H]4CO)O[C@@H]3CO`, the Potency entry in assay [1], in assay [2], in [3], in assay [5], in assay [18] and in assay [6] was “inactive” each time. Besides, the Potency entry in assay [7], in [8], in [10], in [12], in assay [14] and in [15] was “inactive” each time. The compound was called inactive in assay [4], in assay [9], in assay [19] and in [20].

Consider `Cc1ccc([N+](=O)[O-])c(C)c1`, for which the Potency entry in assay [1], in assay [2], in assay [3], in assay [5], in assay [18] and in assay [6] was “inactive” throughout. For the same compound, the Potency result in assay [7], in assay [8], in assay [10], in assay [12], in [16] and in assay [14] was “inactive” throughout. Moreover, the Potency result in [15] was “inactive”. The call in [4], in [9], in [11], in [13], in [17] and in assay [19] was inactive. For the same compound, the compound was called inactive in [20].

For `CC(=O)[C@H]1CC[C@H]2[C@@H]3CC=C4C[C@@H](O)CC[C@]4(C)[C@H]3CC[C@]12C`, the Potency result in assay [1], in assay [2], in assay [3], in assay [18], in assay [7] and in assay [8] was “inactive” in each case. Moreover, the Potency result in assay [10], in assay [12], in assay [16] and in assay [14] was “inactive” each time. Further, the compound was called inactive in assay [4], in [9], in assay [11], in [13], in assay [17] and in [19]. Also, the outcome in assay [20] was inactive. Also, the Potency in assay [6] was 12.2 µM (active).
